Data reported in PubChem BioAssay AID1063 (University of Pittsburgh Molecular Library Screening Center, 2008).
The campaign covered roughly 200,000 compounds. About 18,000 (9%) were called active. Rule as the data show it: active = inhibition above about 50%; inactive = the rest. Only a selection was taken, and actives are over-represented in it overall.

test: antileishmanial activity against promastigotes – primary screen (AID 1063); settings: Leishmania major promastigotes, resazurin fluorescence viability; at 10 µM; hits give high values;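 also: promastigotes grown with compound for 44 hours at 28 °C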

Structure (SMILES)	inhibition
C=CCNC(=S)N1CCN(CCN=Cc2c(C)[nH]n(-c3ccc([N+](=O)[O-])cc3)c2=O)CC1	-7.1% (inactive)
CCCCn1ccnc1C(=O)c1cccc(S(=O)(=O)N2c3ccccc3CC2C)c1 (centres undefined)	0.6% (inactive)
CCCCC(CCC(=O)Nc1ccc(C(=O)OCC)cc1)C(=O)O (centres undefined)	-9.84% (inactive)
Cc1nc2ccccc2cc1C(=O)N/N=C/c1ccc([N+](=O)[O-])cc1	-3.55% (inactive)
O=C1CCC(CCC(=O)N2CCCC(C(=O)c3ccc(Cl)cc3)C2)=NN1 (centres undefined)	-5.05% (inactive)
O=C(NCC1CCN(Cc2ccccc2Cl)CC1)Nc1cccc(Cl)c1	76.4% (active)
CC(C)CCC(C)NC(=O)c1ccc2nccnc2c1 (centres undefined)	11.2% (inactive)
CCOC(=O)c1cc2c(n(-c3ccc(C)cc3)c1=O)CCCC2=O	15.4% (inactive)
Clc1ccc(-c2csc(-c3ccncc3)n2)cc1	5.86% (inactive)
Cc1ncoc1C(=O)N1CCCC(C(=O)c2ccc3c4c(cccc24)CC3)C1 (centres undefined)	5.73% (inactive)
CSCCC(NC(=O)c1cc([N+](=O)[O-])cc([N+](=O)[O-])c1)c1nc2ccccc2[nH]1 (centres undefined)	96.8% (active)
Cc1ccc(N/N=C2\COC(C)(C)CC2=O)cc1	0.62% (inactive)
C=CCn1c(N)c(C(=O)OCC(C)C)c2nc3ccccc3nc21	61% (active)
CCc1ccc(CN2C(=O)c3ccccc3C2C(=O)NCC2CCCO2)cc1 (centres undefined)	5.61% (inactive)
c1ccc(CCn2nnnc2CN2CCN(C3CCCC3)CC2)cc1	85.5% (active)
O=C(NCc1ccc(F)cc1)C(c1ccccc1)N(C(=O)c1csnn1)C1CC1 (centres undefined)	-1.88% (inactive)
CCN1CCN(Cc2c(O)ccc3c(=O)c(-c4ccc(OC)c(OC)c4)c(C(F)(F)F)oc23)CC1	99.8% (active)
COc1ccc(NC(=O)C(=O)NCC(=O)Nc2cccc(C(F)(F)F)c2)cc1	-4.66% (inactive)
Cc1noc(COc2ccccc2OCC(O)CNC(C)(C)C)n1 (centres undefined)	5.97% (inactive)
COc1cc(N/C=C2\CC(=O)NC(C)=C2C#N)cc(OC)c1OC	-6.28% (inactive)
CCN(CC)C(=O)CN(c1cccc([N+](=O)[O-])c1)S(=O)(=O)c1ccccc1	-3.8% (inactive)
CC(=O)Nc1ccc(OCCC[n+]2cccc(C(=O)[O-])c2)cc1	0.17% (inactive)

Structure (SMILES)	inhibition
CCn1c(CNC(=O)c2ccco2)nnc1SCC(=O)Nc1cccc(F)c1	-1.95% (inactive)
O=C1c2cccnc2C(Nc2ccc(S(=O)(=O)N3CCCCCC3)cc2)N1Cc1ccccc1 (centres undefined)	54.9% (active)
COc1cc(OC)cc(C(=O)NCCSCc2ccco2)c1	-3.35% (inactive)
Cc1nn(C)c(Oc2ccccc2)c1CCNS(=O)(=O)c1ccc(F)cc1	97.5% (active)
COc1cc(C(=O)Nc2cc(C(F)(F)F)ccc2-n2cncn2)cc(OC)c1OC	15.4% (inactive)
Cn1c(=N)n(CC(O)c2ccccc2)c2ccccc21 (centres undefined)	3.48% (inactive)
CCn1nccc1C(=O)Nc1ccc(S(=O)(=O)NC23CC4CC(CC(C4)C2)C3)cc1	47.6% (inactive)
COc1ccc(-c2cn3ccsc3n2)cc1	0.76% (inactive)
COc1cccc(-c2nn(C)c3sc(C(=O)N4CCN(c5ccccc5)CC4)cc23)c1	20.1% (inactive)
CC1CCN(CCC(=O)Nc2ccccc2)CC1	18.3% (inactive)
O=[N+]([O-])c1cc(C(F)(F)F)ccc1NN=C1CCCC1	-5.08% (inactive)
COc1ccc(-c2cn3cccnc3n2)cc1	10.2% (inactive)
CC(C)c1nc(-c2ccccn2)no1	-3.52% (inactive)
CCOc1ccc(Nc2nc(Cl)nc(N3CCN(c4ccc(OC)cc4)CC3)n2)cc1	53% (active)
COc1ccc(-c2ccc(CCC(=O)O)n2-c2ccc(O)cc2)cc1	-1.18% (inactive)
Cc1ccc(C(=O)OC2CCCN(C)C2)cc1 (centres undefined)	-6.05% (inactive)
CCN(C(=O)Cc1nc(N)n[nH]1)C1(C(=O)Nc2ccccc2)CCCCC1	-8.2% (inactive)
CN1/C(=C\C(=O)c2cccnc2Cl)C(C)(C)c2ccccc21	55.5% (active)
CC1CCC(C(C)C)C(=O)/C1=C\c1ccc(NC(=O)CCC(=O)O)cc1 (centres undefined)	4.09% (inactive)
CN(CCOc1ccc(Br)cc1)CC(=O)Nc1cccc(S(=O)(=O)NC2=NCCC2)c1	-1.24% (inactive)
COc1ccccc1N1CCN(C(=O)c2cc3c(-c4ccc(Cl)cc4)nn(C)c3s2)CC1	60.4% (active)
COCCn1c(N)c(N(Cc2ccccc2)C(=O)C2CCCCC2)c(=O)[nH]c1=O	-6% (inactive)

Structure (SMILES)	inhibition
O=C(CCc1ccc(S(=O)(=O)NC2CCCCC2)cc1)NCc1ccccc1	43.9% (inactive)
O=C(CN1CCOCC1)Nc1ccccc1	-4.08% (inactive)
COc1ccc(C(=O)O/N=C(\N)Cc2ccc(Cl)cc2Cl)cc1OC	71.9% (active)
CCOc1cc(N2CCOCC2)c(OCC)cc1NC(=O)c1ccc(C)s1	6.96% (inactive)
Cc1ccc(Nc2ccc(C(N)=O)cc2[N+](=O)[O-])cc1	-4.3% (inactive)
CCCC(=O)N1CCc2[nH]c3ccccc3c2C1	-2.11% (inactive)
COCC(C)NC(=O)COc1nncc2ccccc12 (centres undefined)	4.91% (inactive)
Cc1ccc(CC2CC(=O)N(c3nc(C)cc(C)n3)C2=O)cc1 (centres undefined)	-5.05% (inactive)
CC(C)(C)C(=O)Cn1c(NCCO)nc2ccccc21	-7.58% (inactive)
S=C(NC1CCCCC1)NN1CCOCC1	-1.39% (inactive)
CCN(CC)S(=O)(=O)c1ccc2[nH]cc(C(=O)NCCc3ccccc3)c(=O)c2c1	7.93% (inactive)
CC1CCC(NC(=O)C2c3ccccc3C(=O)N2Cc2ccc3c(c2)OCO3)CC1 (centres undefined)	14.7% (inactive)
O=C(C1CC1)N1N=C2CCCCC2C1(O)C(F)(F)F (centres undefined)	-9.92% (inactive)
Cn1cccc1/C=C1\SC(=O)N(CC(=O)Nc2ccc(F)cc2)C1=O	-0.17% (inactive)
Cc1cc(C)cc(NC(=S)NCCCN2CCOCC2)c1	11.8% (inactive)
CN(C)c1ccc(C(=S)N2CCN(C(=S)Nc3ccc(Cl)cc3)CC2)cc1	-3.85% (inactive)
Cc1cccc2cc(CN(Cc3ccc4c(c3)OCO4)Cc3nnnn3C3CCCC3)c(=O)[nH]c12	71.8% (active)
OC(COc1cccc2ccccc12)CN1CCN(c2ccccn2)CC1 (centres undefined)	-1.28% (inactive)
Cc1cc(C)n(-c2nnc(N3CCN(c4ccccc4)CC3)nn2)n1	10.3% (inactive)
S=c1nc(C23CC4CC(CC(C4)C2)C3)nc2sccn12	-2.7% (inactive)
